# “And” between values parts separate entries of the source, which are not always exact repeats. Equal entries are not always repeated. Among all 89,000 compounds or so, about 10 (0.01%) were called active. About 10% were inconclusive and are not listed. No stated cut-off is given here; in the data, active means activity change below about -37% (passing the limit was not always enough); inconclusive means no clear call, values can overlap the other calls; tested in A549 cells. These entries were drawn from the full list.
# Assay: blocks a specific stage of Vaccinia orthopoxvirus infection, primary screen, cell-based, single point (AID 1053133)
# Settings: Vaccinia-infected cells, mCherry/Venus stage reporter fluorescence, stronger effect = lower value, concentration not given here; activity change (Venus): measured here: Venus reporter, other viral stage
Compound,activity change (Venus),activity change (mCherry)
C[C@H](CO)N1C[C@H](C)[C@@H](CN(C)C(=O)Nc2ccc3c(c2)OCO3)OCCCC[C@H](C)Oc2ccc(NS(=O)(=O)c3cn(C)cn3)cc2C1=O,3.74%,11.2% (inactive)
CO[C@H]1CN(C)C(=O)c2ccc(NC(=O)c3cc(C)on3)cc2OC[C@@H](C)NC[C@@H]1C,4.97%,2.62% (inactive)
CCCc1cn(CC[C@H]2CC[C@@H](NS(=O)(=O)c3ccccc3Cl)[C@@H](CO)O2)nn1,1.1%,5.97% (inactive)
CCNC(=O)[C@H]1[C@H](CO)[C@H]2Cn3c(ccc(/C=C/c4ccccc4)c3=O)[C@@H]1N2C(=O)C1CCC1,12.9%,11.2% (inactive)
O=C(C[C@H]1C=C[C@@H](NC(=O)C2CCOCC2)[C@@H](CO)O1)NCC1CCCCC1,1.03%,8.68% (inactive)
O=C(CC1CC1)Nc1ccc2c(c1)[C@@H]1C[C@@H](CC(=O)NC3CCCCC3)O[C@@H](CO)[C@@H]1O2,-4.69%,-3.33% (inactive)
O=C(Nc1cc(F)ccc1F)N[C@@H]1C=C[C@@H](CC(=O)N2CCc3ccccc3C2)O[C@@H]1CO,-0.0639%,-17.7% (inactive)
C[C@H](CO)N1C[C@H](C)[C@@H](CN(C)C(=O)c2cnccn2)Oc2ncc(Br)cc2C1=O,-0.956%,2.65% (inactive)
CCCNC(=O)N(C)C[C@H]1Oc2cc(C3=CCCCC3)ccc2S(=O)(=O)N([C@H](C)CO)C[C@H]1C,-0.298%,-6.09% (inactive)
Cc1ccccc1S(=O)(=O)N[C@H]1CC[C@H](CCn2cc(-c3ccc(F)cc3)nn2)O[C@H]1CO,-25.8%,-28.8% (inactive)
C[C@H]1CCCCO[C@H](CN(C)S(=O)(=O)c2cn(C)cn2)[C@@H](C)CN([C@@H](C)CO)C(=O)c2cc(NC(=O)C3CCCCC3)ccc2O1,4.42%,9.05% (inactive)
O=C(Nc1nccs1)[C@@H]1[C@@H](CO)[C@@H]2Cn3c(ccc(-c4cccnc4)c3=O)[C@@H]2N1CC1CC1,2.33%,16.6% (inactive)
COc1cccc(-c2cnc3c(c2)C(=O)N([C@H](C)CO)C[C@H](C)[C@@H](CN(C)Cc2ccc(C(=O)O)cc2)O3)c1,12.8%,13.4% (inactive)
COc1ccccc1-c1cnc2c(c1)C(=O)N([C@H](C)CO)C[C@H](C)[C@@H](CN(C)C(=O)CC1CC1)O2,-0.21%,5.06% (inactive)
O=C(C[C@H]1CC[C@H]2[C@@H](COC[C@@H](O)CN2Cc2ccccc2F)O1)NCc1ccccc1F,2.5%,-8.36% (inactive)
O=C(C[C@H]1CC[C@H]2[C@@H](COC[C@@H](O)CN2S(=O)(=O)c2ccc(Cl)cc2)O1)NCCN1CCCCC1,2.96%,7.02% (inactive)
COCC#Cc1ccc(CC[C@H]2O[C@H]3CC[C@@H](CO)O[C@H]3C[C@H]2NC(=O)Nc2c(C)noc2C)cc1,12.1%,18.6% (inactive)
CC(=O)N(C)C[C@@H]1Oc2ncc(C#Cc3ccccn3)cc2C(=O)N([C@@H](C)CO)C[C@@H]1C,9.68%,7.16% (inactive)
O=C(Cc1ccncc1)NCC[C@H]1CC[C@H](NC(=O)Nc2cccc(F)c2)[C@H](CO)O1,5.2%,3.69% (inactive)

Compound,activity change (Venus),activity change (mCherry)
COc1ccc(NC(=O)Nc2ccc3c(c2)C(=O)N([C@@H](C)CO)C[C@@H](C)[C@@H](CN(C)C(=O)Nc2ccc(F)cc2)OCCCC[C@@H](C)O3)cc1,-5.96%,0.168% (inactive)
Cn1cnc(CCNC(=O)[C@H]2[C@H](CO)[C@H]3Cn4c(cccc4=O)[C@H]3N2C(=O)Nc2ccccc2)c1,5.32%,12% (inactive)
COc1ccc(S(=O)(=O)Nc2ccc3c(c2)C(=O)N([C@@H](C)CO)C[C@H](C)[C@H](CN(C)Cc2ccc(C(=O)O)cc2)OCCCC[C@@H](C)O3)cc1,19.1%,34.5% (inactive)
O=C(C1CCCC1)N1[C@H](CO)[C@@H]2c3ccccc3N(S(=O)(=O)c3ccccc3)C[C@@H]21,-0.835%,3.15% (inactive)
CCC(=O)N1CCC2(CC1)CN(Cc1ccc(Cl)cc1)[C@@H](CO)c1[nH]c3cc(OC)ccc3c12,3.95%,2.91% (inactive)
O=C(C[C@H]1CC[C@@H](NC(=O)c2ccc(F)cc2)[C@@H](CO)O1)NCc1ccncn1,6.42%,11.2% (inactive)
Cc1ccc(S(=O)(=O)NCC[C@@H]2CC[C@@H](NC(=O)CCN3CCCCC3)[C@@H](CO)O2)cc1,12.7%,18.4% (inactive)
Cc1ccccc1-c1ccc2c(c1)O[C@@H](CN(C)Cc1ccc(C(=O)O)cc1)[C@@H](C)CN([C@H](C)CO)S2(=O)=O,9.16% and -2.89%,13.4% (inactive) and 11.3% (inactive)
COC(=O)[C@@H]1[C@@H](CO)[C@@H]2Cn3c(ccc(C4=CCCC4)c3=O)[C@@H]2N1Cc1cncnc1,12.2%,12.2% (inactive)
C[C@H](O)C#Cc1ccc([C@@H]2[C@@H](CO)N3CCCCN(C(=O)c4ccc(F)cc4)C[C@H]23)cc1,-0.172%,24.9% (inactive)
COC(=O)C[C@H]1CC[C@H]2[C@H](COc3ccc(NC(=O)C4CC4)cc3C(=O)N2C)O1,8.69%,16.9% (inactive)
C[C@@H](NC(=O)C[C@H]1CC[C@H](NS(=O)(=O)c2cccc(F)c2)[C@H](CO)O1)c1ccccc1,2.54%,12.2% (inactive)
COc1ccc(NC(=O)N(C)C[C@@H]2OCCCC[C@H](C)Oc3ccc(NS(=O)(=O)c4cn(C)cn4)cc3C(=O)N([C@@H](C)CO)C[C@@H]2C)cc1,6.5%,16% (inactive)
CO[C@@H]1CN(C)C(=O)c2ccc(NS(=O)(=O)c3cccc(F)c3)cc2OC[C@H](C)N(C(=O)Cc2cccnc2)C[C@@H]1C,-6.63%,-1.85% (inactive)
CCCNC(=O)N1[C@H](C#N)[C@@H](c2ccccc2C2=CCCCC2)[C@@H]1CO,2.66%,-4.44% (inactive)
O=C(C[C@H]1CC[C@H](NC(=O)c2ccc(F)cc2)[C@@H](CO)O1)NCCc1ccncc1,-8.31%,6.53% (inactive)
CC(=O)N(C)C[C@@H]1Oc2cc(C#Cc3ccccc3F)ccc2S(=O)(=O)N([C@@H](C)CO)C[C@@H]1C,-24.5%,-31.1% (inactive)
CCCNC(=O)N[C@H]1C=C[C@@H](CC(=O)NC2CCCCC2)O[C@H]1CO,-1.05%,-4.3% (inactive)
CS(=O)(=O)Nc1ccc2c(c1)[C@H]1C[C@@H](CC(=O)N3CCOCC3)O[C@@H](CO)[C@H]1O2,11.4%,11% (inactive)

Compound,activity change (Venus),activity change (mCherry)
CC(C)NC(=O)N1[C@H](CO)[C@H](c2ccccc2)C12CN(C(=O)Cc1ccccc1)C2,4.09%,-7.19% (inactive)
COc1ccc2c3c([nH]c2c1)[C@@H](CO)N(C(=O)NC(C)C)CC31CCN(C(=O)c2ccccn2)CC1,4.18%,12.8% (inactive)
O=C(N[C@H]1CC[C@@H](CCn2cc(Cc3ccccc3)nn2)O[C@H]1CO)c1cnccn1,-8.51%,6.03% (inactive)
COc1ccc(-c2ccccc2[C@@H]2[C@@H](C#N)N(C(=O)NC3CCCC3)[C@H]2CO)cc1,-17.8%,-22.2% (inactive)
C[C@@H]1CN([C@H](C)CO)C(=O)c2cc(NC(=O)Nc3ccc(F)cc3)ccc2O[C@@H](C)CCCCO[C@@H]1CN(C)S(=O)(=O)c1cn(C)cn1,23.4%,41.6% (inactive)
CCN1[C@@H]2Cn3c(ccc(-c4cccc(OC)c4)c3=O)[C@H]1[C@@H](C(=O)N(C)C)[C@@H]2CO,15.1%,20% (inactive)
CO[C@H]1CN(C)C(=O)c2ccc(NC(=O)C3CCOCC3)cc2OC[C@H](C)NC[C@H]1C,1.25%,-0.453% (inactive)
CN1c2ccc(C#Cc3cccnc3)cc2[C@H]2[C@H](CCN2S(=O)(=O)c2ccccc2)[C@@H]1CO,-9.21%,-5.16% (inactive)
C[C@H](O)C#Cc1cnc2c(c1)C(=O)N([C@@H](C)CO)C[C@@H](C)[C@@H](CN(C)C(=O)Cc1ccccn1)O2,10.7%,17.6% (inactive)
O=C(C[C@H]1CC[C@H](NC(=O)CCN2CCCCC2)[C@@H](CO)O1)Nc1ccccc1,15.9%,7.83% (inactive)
O=C(NCC[C@H]1CC[C@@H](NS(=O)(=O)c2cccc(Cl)c2)[C@@H](CO)O1)c1cnccn1,-5.45%,-13.7% (inactive)
C[C@H](CO)N1C[C@H](C)[C@@H](CN(C)Cc2ccc(Oc3ccccc3)cc2)Oc2cc(-c3ccncc3)ccc2S1(=O)=O,1.19%,4.26% (inactive)
CO[C@@H]1CC[C@H]2CCN(C)C(=O)C[C@@H](c3ccccc3)CN(C)C(=O)c3cc(C#N)ccc3OC[C@@H]1O2,-9.45%,-7.23% (inactive)
O=C(C[C@@H]1CC[C@H]2[C@@H](COC[C@H](O)CN2C(=O)Nc2ccccc2)O1)NCc1ccccc1F,9.72%,7.54% (inactive)
COc1cccc(S(=O)(=O)N2C[C@@H]3N[C@H](C2)C3c2ccc(-c3cccc(C(=O)N(C)C)c3)cc2)c1 (some centres undefined),-11.2%,-13.4% (inactive)
CCCC(=O)N1CC2(CCN(C(=O)C3CC3)CC2)c2c(n(C)c3cc(OC)ccc23)[C@H]1CO,-6.7%,-2.69% (inactive)
COCC(=O)Nc1ccc2c(c1)OC[C@@H](C)N(Cc1ccccn1)C[C@H](C)[C@@H](OC)CN(C)C2=O,15.4%,16.4% (inactive)
C/C=C/c1ccc(C2[C@H]3CNC[C@@H]2N3C(=O)Nc2ccc(F)cc2)cc1 (some centres undefined),2.48% and -0.546%,0.263% (inactive) and -2.6% (inactive)
COc1ccc2c3c([nH]c2c1)[C@H](CO)N(C(=O)CN1CCOCC1)CC31CN(C(C)=O)C1,24.1%,42.6% (inactive)
